Experimental data: PubChem BioAssay AID493014 (National Center for Advancing Translational Sciences (NCATS), 2011)
Out of some 340,000 compounds screened, about 170 (0.05%) were called active. Entries that show only a call come without a potency. About 26% were inconclusive and are not listed. The call rests on the fitted dose curve; in most records, active means well fitted inhibition curve with a large enough effect in the signal ratio, with a control signal flat (not every such curve was filed as active); inconclusive means small, poorly fitted or top-dose-only effect, or effect the other way, or a change in a side signal; inactive means flat fitted curve, though single readings scatter; the % refers to the signal ratio. For the sample, actives were picked, then their nearest neighbours and some compounds at random.

Test: qHTS Assay to Find Inhibitors of Chronic Active B-Cell Receptor Signaling
Conditions: ABC-DLBCL IkBa-CBG/CBR reporter, luminescence ratio, 4 h; series mostly up to 46.1 µM
From the text: NIH Molecular Libraries Probe Production Network [MLPCN] NIH Chemical Genomics Center [NCGC] MLPCN Grant: 1 R03 DA031086-01A1 PI Name: Dr. R. Eric Davis NCGC Assay Overview: Diffuse large B-cell lymphoma (DLBCL) is the most common category of non-Hodgkin lymphoma, with ~20,000 new cases per year in the United States. DLBCL should be regarded as a collection of different neoplasms. Microarray gene expression analysis has defined two principal types of DLBCL, named for their similarity to normal B cell stages or activation states: a germinal center B-cell (GCB) type, and an activated B-cell (ABC) type. In ABC-DLBCL, a constitutive high-level activity of the NF-kappaB family of transcription factors has been observed (1) and NF-kappaB target genes are more highly expressed in ABC primary tumors than in GCB tumors. Functional studies have shown a constitutive high-level activity of the IkappaB (inhibitor of kappa-B) kinase (IKK) complex. […] Further analysis of DLBCL primary tumors for NF-kappaB target gene expression imply that although CARD11 is required for constitutive IKK activity in all ABC-DLBCL lines, mutations in CARD11 may be the root cause of IKK activation only in lines or tumors with such mutations. In other words, CARD11 mutations may explain NF-kappaB activation in only 10% of ABC-DLBCL cases. […] This process has been termed 'chronic active BCR signaling' (CABS). The goal of this screen is to find small-molecule inhibitors of the CABS pathway found in ABC-DLBCL lines using a cell-based assay that measures IkappaBalpa stability, which has already been extensively validated in the OCI-Ly3 line (PubChem AID:445; REF: 4). […] The assay uses green (CBG68) and red (CBR) emitting beetle luciferases [Chroma-GloTM developed by Promega Corp.] where the green luciferase is fused to IkappaBalpha and the red luciferase is present in its native state. Both luciferase genes are stably present in the TMD8 human ABC DLBCL cell line, but their expression is under the control of tetracycline-inducible promoters. Following the addition of doxycycline to induce expression of the luciferases, the green luminescence in control cultures rises only slowly because the CBG fusion partner IkappaBalpha is targeted by IKK activity for rapid degradation. In contrast, green luminescence rises rapidly in the presence of proteasome inhibitors or IKK inhibitors. The rise in red luminescence of CBR is not affected by proteasome or IKK inhibitors, and serves as normalization for cell number and nonspecific effects. Compounds were screened as a concentration-titration series that ranged from 46 uM to 3 nM.
NCGC Assay Protocol Summary: Cells were seeded in 1536-well plates at 5000 cells/4uL in IMDM medium containing 0.5% FBS, w/o phenol red, 1% penicillin/streptomycin. Then, 23 nL of compounds or DMSO were delivered to each well using a pin tool. One uL 20ng/ml doxycycline was then dispensed into white solid 1536-well plates and the plates were incubated at 37C/5% C02 in a cell incubator for 4 hrs. Then 4 uL luminescent substrate mix (in-house prepared: 150 mM Tris-Cl, pH 7.6, 3 mM MgCl2, 1% Triton X-100, 5 mM DTT, 0.2 mM CoA, 0.15 mM ATP, 5 mM D-luciferin, final concentrations) was added to each well. The plate was incubated at r.t. for 10-15 min. The plates were measured on a ViewLux plate reader for green luminescence (540/20 nm filter) and red luminescence (618/8 nm filter). The green and red luminescent signals were corrected for red and green luminescence filter overlap using previously determined filter calibration constants (determined using the procedure outlined in the Promega Technical Manual; REF 4). The %Activity was determined from the ratio of corrected green/red luminescent values. MG132 were used as control. […] Red luminescent %Activity was normalized to the difference between red luminesence in basal cells (0%Activity) and zero luminescence (-100% Activity). […]
Potency means the concentration at half of the fitted maximal effect.

Structure (SMILES)	Potency
COC(=O)c1cc(C(=O)NC(C)C2CC3CCC2C3)cc([N+](=O)[O-])c1 (configuration not stated)	inactive
COc1ccc(-c2c(-c3cc(OC)cc(OC)c3)n(C)c3ccc(-c4ccn[nH]4)cc23)cc1	inactive
Cn1c2cc(B(O)O)sc2c2cnn(Cc3ccccc3F)c(=O)c21	inactive
CCN(CC)S(=O)(=O)c1ccc(CNC(=O)CN2C(=O)NC3(CCc4ccccc43)C2=O)cc1 (configuration not stated)	inactive
Cc1ccc(C)c(N2CCN(C(=O)CCc3nc(-c4cccc(C(F)(F)F)c4)no3)CC2)c1	inactive
O=S(=O)(NCCCCCCNS(=O)(=O)c1c(F)cccc1F)c1ccc2c(c1)OCCO2	inactive
COc1ccc(C2CC(=O)Nc3cc(C)c(C)cc32)c(OC)c1OC (configuration not stated)	inactive
C[C@H](OC(=O)n1ccnc1)[C@@H]1O[C@@]2(C)CCC[C@@H]1O2	inactive
CSc1ccccc1NC(=O)c1cnc2sc(C)cn2c1=O	inactive
Brc1ccc(CN2CC[C@H]3C=CCc4cccc(c43)C2)cc1	inactive
NC(=O)c1ccccc1N(Cc1ccccc1)S(=O)(=O)c1ccccc1	inactive
COc1ccccc1N1CC(C(=O)Nc2nnc(SCC(=O)NC(C)C)s2)CC1=O (configuration not stated)	inactive
CCOC(=O)C1CCCN(C(=O)CSc2nnc3nc(C)cc(C)n23)C1 (configuration not stated)	inactive
O=C1COc2ccc(C(=O)CSc3ccc(Br)cc3)cc2N1	inactive
COc1ccccc1N(C)S(=O)(=O)c1ccc(Cl)c(C(=O)Nc2ccncc2)c1	inactive
O=C(OCC(=O)N1CCCCCC1)c1ccc(Cl)nc1	inactive
CC(C)(C)OC(=O)C[C@@H]1C/C=C\C[C@@H](CC(=O)N[C@@H](CO)Cc2ccccc2)C(=O)N2CCC[C@H]2COC1=O	inactive
N#Cc1cccc(NC(=O)C2CCCN(C(=O)c3ccc(Cl)cc3)C2)c1 (configuration not stated)	inactive
CC1CCN(c2ccc(-c3ccc(NC(=O)c4ccco4)cc3)nn2)CC1	inactive
CN(CCc1ccccc1)C(=O)c1cccc(NC(=O)Cc2ccc([N+](=O)[O-])cc2)c1	inactive
COc1cc(/C=C2\Oc3ccc(C#Cc4ccc(O)cc4)cc3C2=O)cc(OC)c1	inactive
COc1ccccc1-c1sc2ccccc2c1C#CC1(O)CCCCC1	inactive
CSCc1nnc(NC(=O)c2ccc(S(=O)(=O)N3CCCCC3C)cc2)o1 (configuration not stated)	inactive

Structure (SMILES)	Potency
COc1ccc2sc(-c3ccccc3OC)c(-c3ccc(OCCN4CCCC4)cc3)c2c1	inactive
COc1cccc(CNC(=O)COc2cc(O)c3c(c2)OC(C)(C)CC3=O)c1	inactive
Cc1cccc(C)c1Nc1nnc(SCC(=O)NCCCN2CCCC2=O)s1	inactive
CCN(CC)S(=O)(=O)c1ccc(N2CCOCC2)c(NC(=O)C(C)Oc2ccc(F)cc2)c1 (configuration not stated)	inactive
O=C(OCc1cc(=O)n2ccsc2n1)C1(c2ccc(Cl)cc2)CC1	inactive
COc1ccc(-c2c(C#Cc3ccsc3)c3cc(-c4ccc(CN5CCOCC5)cc4)ccc3n2C)cc1	inactive
COc1ccc(N2CCN(C(=O)COC(=O)c3cccc(S(=O)(=O)Nc4ccccc4OC)c3)CC2)cc1	inactive
Cc1ccc(NC(=O)CCC(=O)N2CCC(c3ccccc3)=N2)cc1S(=O)(=O)N1CCCCC1	inactive
COc1ccc(-c2cc(=O)oc3cc(OC(C)C(=O)Nc4ccc(CN5CCOCC5)cc4)ccc23)cc1 (configuration not stated)	inactive
CSCCC(NC(=O)c1ccccc1)C(=O)N1CCN(Cc2ccc(Cl)cc2)CC1 (configuration not stated)	inactive
CCCCN(CC(=O)Nc1cccc(S(=O)(=O)N2CCCC2)c1)Cc1nc2ccccc2c(=O)[nH]1	inactive
Oc1ccccc1CN1CCN(C(c2ccccc2)c2ccccc2)CC1	inactive
CCc1ccc(C(=O)NNC(=O)C2CCN(c3ncnc4sc(C)c(C)c34)CC2)cc1	inactive
Cc1ccc(C(=O)CN2C(=O)NC3(CCc4ccccc43)C2=O)c(C)c1 (configuration not stated)	inactive
O=C(Nc1cc(S(=O)(=O)Nc2ccc(Cl)cc2)ccc1O)c1ccc(F)cc1F	inactive
Cc1ccc(NC(=O)CN(C)C(=O)c2cccc(S(=O)(=O)N3CCCC3)c2)cc1	inactive
CN=C(Nc1cccc(S(=O)(=O)N2CCOCC2)c1)c1ccccc1	inactive
COc1cc(OC)cc(-c2c(-c3ccc(F)cc3)c3cc(-c4ccc5cc[nH]c5c4)ccc3n2C)c1	inactive
COc1cc(OC)cc(-c2c(-c3cccs3)c3cc(-c4ccc(OC)cc4F)ccc3n2C)c1	inactive
CC/C(=N\NC(=S)NC(C)C)c1ccc(OC(F)F)cc1	22.4 µM (active)
COc1ccc(OCCCC(=O)Nc2cccc(S(=O)(=O)N3CCCCCC3)c2)cc1	inactive
CC(C(=O)Nc1ccc(S(=O)(=O)N2CCCC2)cc1)N(C)Cc1ccc(F)cc1 (configuration not stated)	inactive
CN(CC(=O)Nc1ccc(Cl)c(C(F)(F)F)c1)C(=O)CCC(=O)c1ccccc1	inactive

Structure (SMILES)	Potency
CCN(C[C@H]1N[C@@](Cc2ccccc2)(C(=O)OC)[C@H]2C(=O)N(Cc3ccccc3)C(=O)[C@@H]12)C(=O)c1ccc(C)cc1	inactive
CN(CC(=O)Nc1ccc(OC(F)F)cc1)S(=O)(=O)/C=C/c1ccccc1	inactive
CCN(c1ccccc1)S(=O)(=O)c1cccc(C(=O)NCc2ccccc2CN2CCOCC2)c1	inactive
CC(C)CN(C(=O)COC(=O)c1ccc(Cl)c(N)c1)c1c(N)n(Cc2ccccc2)c(=O)[nH]c1=O	inactive
COc1ccc(CN2C(CC(=O)Nc3cccnc3)c3ccc(C(F)(F)F)cc3S2(=O)=O)cc1 (configuration not stated)	inactive
O=C(NCc1ccccc1CN1CCCC1)C1CCN(S(=O)(=O)c2ccc(Cl)cc2)CC1	inactive
CCCN(CC(=O)NC(=O)NC1CCCCC1)CC(=O)Nc1cc(Cl)ccc1Cl	inactive
CN(C)C(=O)CCc1ccc2c3c([nH]c2c1)[C@]1(CCC2CCCC2)[C@@H](C(=O)N2CCOCC2)C[C@H](CC(=O)NCc2ccco2)C(=O)N1CC3	inactive
CC(C)(C)OC(=O)C[C@@H]1C/C=C\C[C@@H](CC(=O)NCCO)C(=O)N[C@H](Cc2c[nH]c3ccccc23)COC1=O	inactive
CNS(=O)(=O)c1cccc(C(=O)OCCCC(=O)c2ccccc2)c1	inactive
C=C(C)CNc1cc(S(=O)(=O)N2CCOCC2)ccc1Oc1ccccc1	inactive
CCOc1ccc(S(=O)(=O)Nc2ccc(C(=O)NCCCN3CCCC3=O)cc2)cc1	inactive
CC(=O)Nc1ccc(SC[C@H](Cc2ccccc2)N2CC[C@@H](C)CCC2=O)cc1	inactive
CCCCC/C=C/C1=CC(=O)C[C@H](c2ccc(Cl)cc2)C1	inactive
COc1ccc(S(=O)(=O)N(C)C[C@H]2Oc3c(NC(=O)Nc4ccc5c(c4)OCO5)cccc3C(=O)N([C@H](C)CO)C[C@@H]2C)cc1	inactive
Nc1ccc(Nc2cc(O)c3ncccc3c2)cc1	inactive
CCCOc1ccccc1C1CC(=O)Nc2cc3c(cc21)OCO3 (configuration not stated)	23.1 µM (active)
CN[C@H](C(=O)NC[C@H]1O[C@@H](n2cnc3c(N)ncnc32)[C@H](O)[C@@H]1O)[C@@H](C)OCc1ccccc1	inactive
COc1cccc(-c2sc3ccc(OC)cc3c2-c2ccc(OCCN3CCCCC3)cc2)c1	18.4 µM (active)
CC1CCC(CN2CCN=C2N(C)C)CC1 (configuration not stated)	inactive
CCN(CC)S(=O)(=O)c1ccc(N2CCN(C)CC2)c(NC(=O)Nc2ccccc2F)c1	inactive
COC(=O)c1ccc(/C=C/c2c(-c3ccc(OC)cc3)sc3ccccc23)cc1	inactive
CCCCNc1c(-c2ccc(OC)c(Sc3ccc(OC)cc3)c2)nc2ccc(Cl)cn12	inactive

Structure (SMILES)	Potency
CC1CCc2sc(C(=O)NCC(c3ccco3)N3CCCCC3)cc2C1 (configuration not stated)	inactive
COC(=O)[C@]1(CC(C)C)N[C@H](c2ccc(SC3CCCCC3)cc2)[C@@H]2C(=O)N(C)C(=O)[C@@H]21	inactive
COc1ccc(NC(=O)c2sc(N)nc2-c2ccccc2)cc1	12.6 µM (active)
O=C(O)CCCn1c(=O)c2cccn2c2ccc(F)cc21	inactive
COc1ccc(S(=O)(=O)N2CCCCCC2)cc1C(=O)N(C)Cc1cccc(OC)c1OC	inactive
COc1ccc(NC(=O)CCC(=O)N2CCN(S(=O)(=O)c3ccc(C)cc3)CC2)c(OC)c1	inactive
COc1ccc(NC(=O)c2cnc(NS(=O)(=O)c3ccccc3)nc2)cc1	inactive
CC(C)N(Cc1nnc(-c2ccccc2Br)o1)C(=O)c1cc(Cl)nc2ccccc12	inactive
COC(=O)[C@H](Cc1ccccc1)NC(=O)Nc1ccc(OC)cc1	inactive
COc1cccc(N2CCN(CC(=O)Nc3ccnn3C3CCCC3)CC2)c1	inactive
Cc1ccc(N2CC(C(=O)N3CCC4(CC3)CC(=O)c3ccccc3O4)CC2=O)cc1C (configuration not stated)	inactive
COc1ccc(CNC(=O)C[C@H]2C[C@H](C(=O)N3CCOCC3)[C@@]3(C)c4[nH]c5cc(CCC(=O)N(C)C)ccc5c4CCN3C2=O)cc1OC	inactive
COc1ccc(C(CNC(=O)c2ccc(NS(=O)(=O)c3ccc(F)c(C)c3)cc2)N(C)C)cc1 (configuration not stated)	inactive
O=C(c1ccc(S(=O)(=O)NCc2ccco2)cc1)N1CCN(c2ccccc2)CC1	inactive
O=C(CN(Cc1ccc(Br)cc1)S(=O)(=O)c1ccccc1)NCc1ccncc1	inactive
COc1ccc(CNC(=O)C[C@H]2C[C@H](C(=O)N3CCOCC3)[C@@]3(CCC4CCCC4)c4[nH]c5ccc(Cl)cc5c4CCN3C2=O)cc1OC	inactive
CCN(c1ccccc1)S(=O)(=O)c1ccc(C(=O)Nc2ccccc2OC)cc1	inactive
CC(=O)Nc1ccc(S(=O)(=O)NCCC(=O)N2CCN(c3ccccc3Cl)CC2)cc1	inactive
COC1=C(N2CCOCC2)C(=O)c2ccccc2C1=O	inactive
COc1ccc(NS(=O)(=O)c2ccc3oc(SCC(N)=O)nc3c2)cc1	inactive
CC(C)(C)OC(=O)C[C@@H]1C/C=C\C[C@H](CC(=O)N[C@@H](CO)Cc2ccccc2)C(=O)N[C@H](Cc2ccccc2)COC1=O	inactive
O=C(COC(=O)COc1cccc(F)c1)NCC1CCCCC1	inactive
Cc1ccc(N2C(=O)N3[C@@H]4c5ccccc5OC[C@@H]4[C@@H](c4ccccc4)[C@@]3(C)C2=O)cc1	inactive
